According to PubChem BioAssay AID1851 (National Center for Advancing Translational Sciences (NCATS), 2009):
The whole screen tested about 16,000 compounds, of which about 5,100 (32%) were called active. Inconclusive results (about 25%) are left out. This is one part of the list. A number with no mark means an inactive call. Calls come from the whole dose curve; as a rule, active = well fitted curve in the direction sought with a large enough effect; inconclusive = small, poorly fitted or top-dose-only effect, or effect the other way; inactive = no such curve, though single readings can be large or run the other way.
% is set by controls: 0 for no effect and ±100 for the full control effect.

These molecules were tested against Cytochrome P450 3A4 (Homo sapiens) (UniProt P08684) (assay: Cytochrome panel assay with activity outcomes). Details: recombinant CYP, pro-luciferin dealkylation, luminescence, p450-cyp3a4; series mostly up to 57.1 µM.
Chain of Cytochrome P450 3A4 (Homo sapiens) (P08684 whole entry, looked up): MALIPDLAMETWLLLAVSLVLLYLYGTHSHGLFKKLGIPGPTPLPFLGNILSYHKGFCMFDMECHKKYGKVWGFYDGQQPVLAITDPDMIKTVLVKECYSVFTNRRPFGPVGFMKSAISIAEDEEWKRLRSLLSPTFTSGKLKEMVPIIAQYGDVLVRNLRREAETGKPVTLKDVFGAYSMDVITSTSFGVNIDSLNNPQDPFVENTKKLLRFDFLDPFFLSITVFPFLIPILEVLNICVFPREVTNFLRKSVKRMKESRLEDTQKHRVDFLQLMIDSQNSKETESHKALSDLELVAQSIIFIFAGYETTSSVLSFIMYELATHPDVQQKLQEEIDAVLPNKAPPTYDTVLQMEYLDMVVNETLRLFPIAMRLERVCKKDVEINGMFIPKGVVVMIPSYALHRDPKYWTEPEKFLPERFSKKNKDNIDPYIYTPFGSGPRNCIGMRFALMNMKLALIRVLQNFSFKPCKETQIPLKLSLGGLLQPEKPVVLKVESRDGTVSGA
Molecule c1ccc2c(c1)C(=Nc1ccc(N=C3c4ccccc4-c4ccccc43)cc1)c1ccccc1-2 has an activity, negative = inhibition of -5.03% [at 11.4 µM]. For O=C(COc1ccc(/C=N/NC(=O)c2ccccc2)cc1)Nc1ccc([N+](=O)[O-])cc1, the AC50 was “inactive”. In the case of COC(=O)c1ccc(C(NC(=O)c2ccco2)[C@]2(C)C[C@H]2C2CCCCC2)cc1 (some centres undefined), the AC50 is reported as 7.94 µM (active). Cc1ccc2ccccc2c1CSc1nc(N)nc2c1ncn2CC(C)C showed an activity, negative = inhibition of -24.4% [at 11.4 µM]. In the case of CN1CCCC2(CCN(S(=O)(=O)c3ccccc3)CC2)C1, the AC50 is reported as “inactive”. Work on NC(=S)SCCC(=O)O yielded an activity, negative = inhibition of -7.17% [at 11.4 µM]. With CN[C@@H]1[C@H](O[C@@H]2O[C@H](CO)[C@@H](N)[C@H](O)[C@@H]2O)O[C@H]2C[C@@H](N)[C@@H](O[C@H]3[C@@H](O)[C@H](O)[C@H](N)C[C@@H]3N)O[C@H]2[C@H]1O the AC50 was “inactive”. Work on CO[C@H]1COC(=O)CCC[C@H](C)[C@H](OC)COC(=O)C/C=C\[C@@H]1C yielded an activity, negative = inhibition of -29.6% [at 11.4 µM]. In the case of O=C(CSCc1ccccc1)Nc1ccc(S(=O)(=O)N2CCOCC2)cc1, the activity, negative = inhibition is reported as -15.3% [at 11.4 µM]. In the case of COc1ccccc1N1CCN(c2nc(-c3ccccc3)cc(C(F)(F)F)n2)CC1, the AC50 is reported as “inactive”. With O=C(Nc1ncc(Cc2ccccc2)s1)C1COc2ccccc2O1 (centres undefined) the AC50 was “inactive”. For CCOC(=O)c1c(NC(=O)CCCN2CCOCC2)sc2c1CC(C)(C)OC2, the AC50 was 7.08 µM (active). c1ccc([C@H](CCN2CCCC2)c2ccccn2)cc1 showed an activity, negative = inhibition of -2.32% [at 11.4 µM]. With Cc1cc([N+](=O)[O-])ccc1-c1ccc(C2Nc3ccccc3C(=O)N2O)o1 (centres undefined) the AC50 was 7.08 µM (active). In the case of O=C(COc1ccc2ccccc2c1)N1CCN(C(=O)c2cccnc2)CC1, the AC50 is reported as 8.91 µM (active). For NCCSSCCN, the AC50 was “inactive”. In the case of COc1cccc(-c2nccc(NCc3cccs3)n2)c1, the AC50 is reported as 5.01 µM (active). With Nc1cc(-c2nn[nH]n2)ccc1F the AC50 was “inactive”. With Cn1c(=O)oc2cc(S(=O)(=O)NCCC(=O)N3CC=C(c4ccccc4)CC3)ccc21 the AC50 was 12.6 µM (active). With O=Nc1c(O)n(Cc2ccc(Cl)c(Cl)c2)c2ccccc12 the AC50 was 14.1 µM (active). With O=c1[nH]ncn2cccc12 the AC50 was “inactive”. Cc1ccc(SCC(=O)Nc2cccc(NC(=O)c3ccco3)c2)cc1 was tested, and the AC50 was 22.4 µM (active). COC(=O)C1(Cc2ccccc2)C2c3cc(C(=O)N4CCCC4)n(Cc4ccc(OC(F)(F)F)cc4)c3CC2CN1C(=O)c1ccccc1 (centres undefined) was tested, and the AC50 was 3.16 µM (active). For Brc1ccc(-c2nnc(-c3ccccc3)c(N3CCSCC3)n2)cc1, the AC50 was “inactive”. With COC(=O)[C@@]1(Cc2ccc(F)cc2)[C@H]2c3cc(C(=O)N(C)C)n(CCCNc4ccc(C(F)(F)F)cc4Cl)c3C[C@H]2CN1C(=O)c1ccccc1 the AC50 was 1.58 µM (active). With CN1CCN(c2ncncc2-c2ccc(C(=O)N(C)C)cc2)CC1 the AC50 was 15.8 µM (active). With COc1ccccc1C(c1nnnn1C(C)(C)C)N1CCCc2ccccc21 (centres undefined) the AC50 was 10 µM (active). For Cc1ccc(-n2nc3ccc(NC(=O)c4ccc5c(c4)OCO5)cc3n2)cc1, the AC50 was 8.91 µM (active). With c1ccc(CSc2nnc([C@@H]3CCCN3)o2)cc1 the activity, negative = inhibition was -4.35% [at 11.4 µM]. In the case of CCCCCCCCCCCCCCCC[N+](C)(C)CCN(Cc1ccc(OC)cc1)c1ncccn1, the AC50 is reported as “inactive”. N#Cc1cccc(-c2cc(-n3ccnc3)ncn2)c1 was tested, and the AC50 was 0.398 µM (active). In the case of COCCn1c(=O)c(-c2cc(F)cc(F)c2)nc2cnc(OC)nc21, the AC50 is reported as 15.8 µM (active). For CCOC(=O)c1sc(NC(=O)CSc2nc(C)cc(C)c2C#N)c(C#N)c1C, the activity, negative = inhibition was -17.1% [at 2.29 µM]. In the case of COc1ccccc1-c1cncnc1N(C)Cc1ccco1, the AC50 is reported as 1.26 µM (active). In the case of O=C(N/N=C/c1cccc([N+](=O)[O-])c1)c1cc2c(ccc3ccccc32)o1, the activity, negative = inhibition is reported as -7.91% [at 2.29 µM]. With COCCn1c(=O)c(C)nc2cnc(Oc3ccc(OC)cc3)nc21 the AC50 was 15.8 µM (active). Cc1cn(CC[C@H](N)C(=O)O)c(=O)[nH]c1=O was tested, and the activity, negative = inhibition was -9% [at 11.4 µM]. In the case of Cc1cccc(NC(=S)N2CCC(N(C)CC3CCCO3)CC2)c1C (centres undefined), the AC50 is reported as “inactive”. For COc1ccc(C(=O)N2CCC[C@@]3(CCN(C(=O)Nc4cccc(C#N)c4)C3)C2)cc1, the AC50 was 7.94 µM (active). With Cc1ccc(OCCOCCn2ccnc2)c(Br)c1 the AC50 was 0.562 µM (active). O=C(CCc1ccccc1)Nc1ncn[nH]1 was tested, and the AC50 was “inactive”. For Cn1cnc([N+](=O)[O-])c1Sc1nc(N)nc2c1ncn2Cc1ccccc1, the activity, negative = inhibition was -11.4% [at 11.4 µM]. CC(=O)CC(=O)Nc1ccc2ccccc2c1 was tested, and the activity, negative = inhibition was -28.5% [at 11.4 µM]. For Cc1cccc(CNc2ncncc2-c2cccc(C#N)c2)c1, the AC50 was 0.2 µM (active). In the case of C/C(=C\c1ccco1)C1C(C#N)=C(N)Oc2n[nH]c(-c3ccccc3)c21 (centres undefined), the AC50 is reported as 3.98 µM (active). With CCC(NC(=O)C1(C)CC1(Br)Br)c1ccc(C)cc1 (centres undefined) the AC50 was 3.98 µM (active). Cc1ccc(S(=O)(=O)N[C@@H]2COC(=O)C/C=C\[C@H](C)COC(=O)N[C@@H](C)C(=O)C/C=C\[C@H]2C)cc1 was tested, and the AC50 was 3.16 µM (active). For N#CCCn1c(=O)cnc2cnc(N3CCOCC3)nc21, the AC50 was “inactive”. For Cc1cccc(NC(NC(=O)c2cccnc2)C(Cl)(Cl)Cl)c1 (centres undefined), the AC50 was 10 µM (active). With Cc1cc(C)n(-c2nc3ccccc3c(=O)n2OCc2ccc(Cl)cc2)n1 the AC50 was 14.1 µM (active). Work on OC[C@H](S)CS yielded an activity, negative = inhibition of -9.69% [at 11.4 µM]. For Cn1c(CN2CCOCC2)nnc1SCc1ccccc1, the AC50 was 10 µM (active). In the case of COC(=O)[C@@]1(Cc2ccccc2)[C@H]2c3cc(C(=O)N4CCCC4)n(Cc4ccc(C)o4)c3C[C@H]2CN1C(=O)c1ccccc1, the AC50 is reported as 2 µM (active). For FC(F)(F)c1ccccc1-c1cc(NCCN2CCOCC2)ncn1, the AC50 was “inactive”.
